The values that follow come from PubChem BioAssay (NCI).

This test deals with MDA-MB-468 breast. Nature of the test: NCI-60 one-dose screen, 48 h (100 = growth as untreated, 0 = no growth, -100 = all killed). To be noted: 10 µM unless noted.

About 83,000 compounds went through this panel and 20% of them were active in at least one assay; those are over-represented in the sample as a whole.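 Method: cells in 96-well plates; compound added at one concentration; 48 h incubation; percent growth measured; values under 10 scored active.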 Unmarked numbers belong to inactive results. Calls of active or inactive are those of the source.

Consider `O=C(N/N=C/c1ccc(OC(F)F)c(OC2CCCC2)c1)c1cnn2c1NC(c1ccccc1)C2` (configuration not stated), for which the growth was 84%. On to `CCCCNC(=O)NS(=O)(=O)c1ccc(N2N=C(c3ccc(C)cc3C)CC2c2ccc(N(C)C)cc2)cc1` (configuration not stated), for which the growth was 60%. Consider `CCSc1nc2c([nH]1)c(=O)n(C)c(=S)n2C`, for which the growth is 109%.

Regarding `O=C(C[n+]1cccc(Br)c1)c1ccc2c(c1)CCCC2`, the growth is 94%. Consider `Cc1ccn2c(-c3csc(Nc4cccc(O)c4)n3)c(C)nc2c1`, for which the growth is -33.1% (active). For `O=c1nc(Nc2nc3ccccc3s2)[nH]c(=O)c2ccccc12`, the growth was 99.4%. Next, `CC1CCc2c(C(=O)Nc3ncc(Cc4cccc([N+](=O)[O-])c4)s3)csc2C1` (configuration not stated): 12.3%; `O=C(CCCN1CCOCC1)Nc1ccc(Cn2nnc3c2C(=O)c2nnn(Cc4ccc(NC(=O)CCCN5CCOCC5)cc4)c2C3=O)cc1`: -74.7% (active). Next, `Cc1cccc(C(=O)N(C(C)C)C(C)C)c1`: 105%; `CN(C)Cc1c(-c2ccccc2)[nH]c2ccccc12`: 103%. For the molecule `C=C(C)[C@@H]1CC[C@]2(C)CC[C@]3(C)[C@H](CC[C@@H]4[C@@]5(C)CCCNC(C)(C)[C@@H]5CC[C@]43C)[C@@H]12`, the growth was 26.2%.

Turning to `COC1=CC=CC2(OC)C3(O)CCCc4cccc(c43)N3C(=O)COC132` (configuration not stated), the growth is 115%.

Take `COC(=O)CCCCCN=Cc1c(O)c(O)c(C(C)C)c2cc(C)c(-c3c(C)cc4c(C(C)C)c(O)c(O)c(C=NCCCCCC(=O)OC)c4c3O)c(O)c12`: the growth was 26.3%. As for `COC(=O)C1(O)NC(=C(C#N)C#N)C(C#N)=C1C(=O)c1ccc(OC)c(OC)c1` (configuration not stated), the growth is 110%. Consider `O=[N+]([O-])c1ccccc1S(=O)c1ccccc1[N+](=O)[O-]`, for which the growth is 40.1%. Consider `COc1cc(Cl)c(C)cc1NC(=O)c1cc2ccccc2cc1O`, for which the growth is -8.5% (active). On to `C/C(=N\O)C(=O)NCCCCCC(=O)Nc1ccccc1`, for which the growth was 114%. The figure for `CCOC(=O)[C@@H](C)C[C@H](Cc1ccccc1)NC(=O)c1csc([C@@H](C[C@H](C(C)C)N(C)C(=O)[C@@H](NC(=O)[C@H]2C[C@H](O[Si](C)(C)C(C)(C)C)CCN2C)C(C)C)OC(C)=O)n1` is 3.46% [9.25 µM] (active). As for `CC(=O)c1c(C)nc(SCC(=O)Nc2ccc(Cl)cc2)n1-c1ccc(Cl)cc1`, the growth is 71.3%. On to `COc1cc2cc3c(nc2cc1OC)CCN3Cc1ccc(NC(=O)Nc2cc(C(F)(F)F)cc(C(F)(F)F)c2)cc1`, for which the growth is 52.9%. The figure for `N/C(=N\C(N)=N\c1nc2ccccc2s1)c1cnccn1` is -24.8% (active); for `COc1cc(NC(=O)NCc2ccco2)ccc1-c1ccc(NC(=O)NCc2ccco2)cc1OC` it is 16.8%; for `c1ccc(-c2n(Cc3ccc4ccccc4n3)cc[n+]2Cc2ccc3ccccc3c2)cc1` it is -33.5% (active). Regarding `c1csc(-c2[nH]nc3c2CCc2ccccc2-3)c1`, the growth was -18.7% (active).

Turning to `Nc1nc(Cn2c(-c3nonc3N)nc3ccccc32)nc(N2CCCCC2)n1`, the growth was 72.8%. For the molecule `COc1cc(/C=C2\C(=O)Nc3ccc(N(C)C)cc32)cc(OC)c1OC`, the growth was -2.28% (active). For `CCCCCCC1(C)NCCO1` (configuration not stated), the growth is 103%.

Take `Cc1ccc(Nc2c(C(N)=O)cnc3ccc(S(=O)(=O)Nc4cc(C)on4)cc23)cc1`: the growth was 92.4%. As to `Nc1[nH]n2cc(-c3ccc(F)cc3)nc2c1N=Nc1ccc(S(N)(=O)=O)cc1`, the growth was 83.4%. `CCN(CC)CCOc1ccc2ccc(=O)oc2c1`: the growth was 86%. `O=C(Cc1ccc(F)c(Cl)c1)Nc1cc(C2(C(F)(F)F)CC2)nn1Cc1ccccc1`: the growth is 23.9%. Take `COc1cc(CSc2nc3ccc(Cl)cc3c(=O)n2-c2ccccc2)cc(OC)c1OC`: the growth was 57.4%. On to `Cc1cc(NS(=O)(=O)c2ccc(NC(=O)CSc3nc4ccccc4c(=O)n3-c3ccccc3)cc2)no1`, for which the growth is 91%.

As for `O=C(Nc1cccc(Cl)c1)Nc1nc2ccc([N+](=O)[O-])cc2o1`, the growth was -4.51% (active). Next, `Cc1ccc(C2=NN(c3ccc(S(N)(=O)=O)cc3)C(c3cn(-c4ccccc4)nc3-c3ccccc3)C2)cc1` (configuration not stated): 112%. With `NS(=O)(=O)c1ccc(Nc2nc(N/N=C/c3ccc4c(c3)OCO4)nc(Nc3ccccc3)n2)cc1`, the growth is 46.4%. For `CN(C)CCN(C)CC(C)(C)C(=O)/C=C/c1ccc(Cl)cc1`, the growth is -46.2% (active).
